The source of these data is PubChem BioAssay.

Unmarked numbers belong to inactive results. The source made the active and inactive calls.

The first assay is described as follows: basal S. cerevisiae growth modulation, no modifier, primary screen, OD600, strain BY4716, 24 h, basal condition (AID 1173). Particulars: OD600, 24 h, higher = more signal, called active from +8 up or from −8 down.
With `COC(=O)C(CC#Cc1ccc2c(c1)[C@]1(C(=O)N2)[C@H](C(=O)N2CCCCCCC2)[C@H]2C(=O)O[C@H](c3ccccc3)[C@H](c3ccccc3)N2[C@@H]1c1ccc(OCCO)cc1)C(=O)OC`, the z-score is 1.43.
With `CN(C)C(=O)[C@]1(CCS(=O)(=O)c2ccccc2)N=C(c2ccc(OCCCO)cc2)O[C@@H]1c1ccccc1CN=[N+]=[N-]`, the z-score was 0.705.
With `CC1CC/C=C\[C@H]2OC34C=CCN(CCN5CCOCC5)C(=O)[C@H]3N(C(CO)C(C)C)C(=O)[C@@H]4C2C(=O)O1` (some centres undefined), the z-score is 0.183.
On the same count and under the same terms, as for `COc1ccc([Si](C)(C)[C@H]2[C@H](CC(=O)N(CCO)Cc3ccccc3)O[C@@]3(C(=O)N(c4ccccc4)c4ccccc43)[C@@H]2C)cc1`, the figure is 0.148.
Still for that read-out and setting: in the case of `C=CCNC(=O)[C@H]1[C@@H]2C(=O)O[C@@H](c3ccccc3)[C@@H](c3ccccc3)N2[C@@H](c2ccc(O)cc2)[C@]12C(=O)Nc1ccc(C#CCC(C(=O)OC)C(=O)OC)cc12` it was 0.24; in that of `CC[C@@H]1C=C(C(=O)O)[C@H](c2cccc(Cl)c2)N1S(=O)(=O)c1ccc(C)cc1`, -0.423; in that of `C=CCOC(=O)[C@H]1[C@@H]2C(=O)O[C@@H](c3ccccc3)[C@@H](c3ccccc3)N2[C@@H](c2ccc(OCCOC(=O)[C@H]3C[C@H]4C(=O)NCC(=O)N4[C@H]3c3ccc(O)cc3)cc2)[C@]12C(=O)Nc1ccccc12`, 1.1.
The same measure, in the same setting: as for `OCCCc1cc[n+](Cc2cc3c(cc2Br)OCO3)cc1`, the figure is -0.486.
For the compound `COc1ccc([Si](C)(C)[C@@H]2[C@@H](CC(=O)N(CCO)Cc3ccccc3)O[C@]3(C(=O)N(Cc4cccc(I)c4)c4ccccc43)[C@H]2C)cc1`, the z-score was -0.142.

A short description of a further assay: MM1S myeloma cell viability, profiling panel, resazurin fluorescence, basal, 24 h, PK04 Diversity Set (AID 1174).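 Note: MM1S multiple myeloma cell line; test concentration not given here.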 As to conditions: higher = more signal, called active from +8 up or from −8 down.
For `COc1ccc(C(=O)Nc2ccc(CN3C(=O)[C@]4(O[C@H](CC(=O)N(CCO)Cc5ccccc5)[C@@H]([Si](C)(C)c5ccc(OC)cc5)[C@@H]4C)c4ccccc43)cc2)cc1`, the z-score was -1.94.
The same measure, in the same setting: in the case of `Cc1ccc(S[C@]2(C(=O)NC(C)C)CC(=O)N(Cc3ccccc3)[C@@H]2c2ccc(CO)cc2I)cc1` it was -3.48.
Still for that read-out and setting: in the case of `C=C(CCCC)C(=O)CC[C@@H](OC(C)=O)c1ccc(OCCO)cc1` it was -0.953.
`COC(=O)[C@@]1(Cc2ccc(F)cc2)[C@H]2c3cc(C(=O)N4CCCC4)n(CCc4c[nH]c5cc(F)ccc45)c3C[C@H]2CN1C(=O)c1ccccc1`: the z-score was -0.0568.
On the same count and under the same terms, in the case of `C=CCN1C(=O)[C@]2(O[C@H](CCO)[C@@H]([Si](C)(C)c3ccc(OC)cc3)[C@@H]2C)c2cc(N3C(=O)c4ccccc4Oc4ccccc43)ccc21` it was -8.74 (active); in that of `COC(=O)C(CC#Cc1ccc2c(c1)[C@]1(C(=O)N2)[C@H](c2ccc(OCCO)cc2)N2[C@H](c3ccccc3)[C@H](c3ccccc3)OC(=O)[C@H]2[C@@H]1C(N)=O)C(=O)OC`, -0.551; in that of `CC(C)N1C(=O)[C@@]2(Cc3ccccc31)c1ccccc1C(=O)N(Cc1ccccc1C(F)(F)F)[C@H]2c1ccc(CO)cc1`, 0.0922.
On the same count and under the same terms, in the case of `C=C(C(=O)CC[C@@H](OC(=O)c1ccccc1-c1ccccc1C(=O)O)c1ccc(OCCO)cc1)C(C)C` it was 0.089.
The same measure, in the same setting: as for `COc1ccc(CCNC(=O)[C@@]2(C)c3ccccc3C(=O)N(Cc3ccc(OC(F)(F)F)cc3)[C@H]2c2ccc(CO)cc2)cc1`, the figure is 0.979; as for `[N-]=[N+]=NCc1ccccc1[C@H]1OC(c2ccc(OCCCO)cc2)=N[C@@]1(Cc1ccccc1N=[N+]=[N-])C(=O)O`, 0.119; as for `CC(C)c1ccc(NN2C(C(O)C3CCCCC3)C=CC3C(=O)N(c4ccccc4)C(=O)C32)cc1` (centres undefined), -1.12.
Consider `CC(CO)N1C(=O)[C@@H]2[C@H]3C(=O)OCC=C[C@H]3OC23C=CCN(c2ccc4ccccc4c2)C(=O)[C@@H]13` (some centres undefined), for which the z-score was 0.224.
Regarding `O=C1O[C@H](c2ccccc2)[C@H](c2ccccc2)N2[C@H]1[C@@H](C(=O)O)[C@]1(C(=O)Nc3ccccc31)[C@H]2c1ccc(OCCO)cc1`, the z-score was -0.0917.
Consider `C=CCNC(=O)[C@@H]1[C@H]2C(=O)O[C@H](c3ccccc3)[C@H](c3ccccc3)N2[C@H](c2ccc(OCCO)cc2)[C@@]12C(=O)N(C(=O)OCCOC)c1ccccc12`, for which the z-score is -0.522.
Still for that read-out and setting: in the case of `C[C@]1(C(=O)NC2CC2)c2ccccc2C(=O)N(Cc2cc(F)cc(C(F)(F)F)c2)[C@H]1c1ccc(CO)cc1` it was 0.872.
Same read-out and setting: as for `C=CCNC(=O)[C@@H]1[C@H]2C(=O)O[C@H](c3ccccc3)[C@H](c3ccccc3)N2[C@H](c2ccc(O)cc2)[C@@]12C(=O)Nc1ccc(C#CC3=CCCCC3)cc12`, the figure is -3.25; as for `Cc1cccc([C@H]2C[C@H]3C(Br)=C[C@@]2(CO)C(=O)[C@]32CO2)c1`, -0.398.
On the same count and under the same terms, as for `COc1ccc(CCNC(=O)[C@@]2(c3ccc([N+](=O)[O-])cc3)CC(=O)N(C3CCCCC3)[C@@H]2c2ccc(CO)cc2I)cc1`, the figure is -0.949.
With `C=CC[C@]12N=C(c3ccc(OCCCO)cc3)O[C@H]1c1ccccc1N(CCC)C2=O`, the z-score is -1.14.
Regarding `[N-]=[N+]=Nc1ccccc1C[C@@]1(C(=O)NCc2ccccc2)N=C(c2ccc(OCCCO)cc2)O[C@@H]1c1ccccc1`, the z-score was -1.71.
The same measure, in the same setting: in the case of `O=C1O[C@@H](c2ccccc2)[C@@H](c2ccccc2)N2[C@@H](c3ccccc3OCCO)[C@]3(C(=O)Nc4ccc(C#CC5(O)CCCCCC5)cc43)[C@@H](C(=O)N3CCCCCCC3)[C@H]12` it was -0.169; in that of `C=CC[C@H](O)c1ccc(O)c2ccccc12`, -1.42.
In the case of `C=C1C(=O)C=C2CN(C(=O)c3ccccc3)[C@@](Cc3ccc(F)cc3)(C(=O)OC)[C@@H]12`, the z-score is -9.98 (active).
For `COc1ccc(C(=O)Nc2cccc(CN3C(=O)[C@]4(O[C@H](CC(=O)N(CCO)Cc5ccccc5)[C@@H]([Si](C)(C)c5ccc(OC)cc5)[C@@H]4C)c4ccccc43)c2)cc1`, the z-score was -1.87.
With `COC(=O)C1=CC(CCCO)=CC(c2ccc(CN3CCCC3)cc2)N(C)C=C1C(=O)OC` (centres undefined), the z-score is -0.381.
Still for that read-out and setting: in the case of `[N-]=[N+]=NCc1ccccc1C[C@@]1(C(=O)NCCN2CCOCC2)N=C(c2ccc(OCCCO)cc2)O[C@@H]1c1ccccc1` it was -0.909; in that of `COC(=O)C(CC#Cc1ccc2c(c1)[C@]1(C(=O)N2)[C@H](C(=O)N2CCCCCCC2)[C@H]2C(=O)O[C@H](c3ccccc3)[C@H](c3ccccc3)N2[C@@H]1c1ccc(OCCO)cc1)C(=O)OC`, 0.229; in that of `CN(C)C(=O)[C@]1(CCS(=O)(=O)c2ccccc2)N=C(c2ccc(OCCCO)cc2)O[C@@H]1c1ccccc1CN=[N+]=[N-]`, 0.273.
Same read-out and setting: as for `CC1CC/C=C\[C@H]2OC34C=CCN(CCN5CCOCC5)C(=O)[C@H]3N(C(CO)C(C)C)C(=O)[C@@H]4C2C(=O)O1` (some centres undefined), the figure is -0.885; as for `COc1ccc([Si](C)(C)[C@H]2[C@H](CC(=O)N(CCO)Cc3ccccc3)O[C@@]3(C(=O)N(c4ccccc4)c4ccccc43)[C@@H]2C)cc1`, -8.42 (active).
The same measure, in the same setting: as for `C=CCNC(=O)[C@H]1[C@@H]2C(=O)O[C@@H](c3ccccc3)[C@@H](c3ccccc3)N2[C@@H](c2ccc(O)cc2)[C@]12C(=O)Nc1ccc(C#CCC(C(=O)OC)C(=O)OC)cc12`, the figure is 0.0789; as for `CC[C@@H]1C=C(C(=O)O)[C@H](c2cccc(Cl)c2)N1S(=O)(=O)c1ccc(C)cc1`, -0.869.
On to `C=CCOC(=O)[C@H]1[C@@H]2C(=O)O[C@@H](c3ccccc3)[C@@H](c3ccccc3)N2[C@@H](c2ccc(OCCOC(=O)[C@H]3C[C@H]4C(=O)NCC(=O)N4[C@H]3c3ccc(O)cc3)cc2)[C@]12C(=O)Nc1ccccc12`, for which the z-score is 1.02.
Still for that read-out and setting: in the case of `OCCCc1cc[n+](Cc2cc3c(cc2Br)OCO3)cc1` it was 0.463.
Same read-out and setting: as for `COc1ccc([Si](C)(C)[C@@H]2[C@@H](CC(=O)N(CCO)Cc3ccccc3)O[C@]3(C(=O)N(Cc4cccc(I)c4)c4ccccc43)[C@H]2C)cc1`, the figure is -3.25.
